Data on 12 compounds can be found in PubChem BioAssay (EPA / NIEHS).

Several values for one entry are separate records, joined by “and”; a condition that tells them apart may be missing. Identical values can stand only once. Inconclusive results are not listed. Some structures have more than one record in an assay (separate samples or runs), and their calls can disagree. Activity calls are given as the source filed them. How the source made its calls, unless noted: active means hit-call score of the fitted dose curve at least 0.9, where 1 is the maximum; inconclusive means response in the unintended direction; inactive means score below 0.9.

For test [1], the target named is Estrogen receptor beta (Homo sapiens) (UniProt Q92731). Put plainly: OT_ER_ERbERb_0480: Odyssey Thera (OT) 8-hour HEK293T Protein-Complementation Assay for Estrogen Receptor-beta/-beta Homodimer (AID 2283357).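 Further: active means signal gain over DMSO baseline.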 Summed up:
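Fluorescence gain from complemented reporter fragments on ER-beta LBD homodimer in HEK293T was quantified against DMSO controls after 8 h treatment, fixation in 4% formaldehyde and Draq5 staining.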

Test [2] addresses Norway rat Vesicular Monoamine Transporter (VMAT2), neurotransmitter transporter, Slc18a2 (gene 25549) (UniProt Q01827). Put plainly: NVS_TR_rVMAT2: NovaScreen (NVS) Transporter Assay for Norway rat Vesicular Monoamine Transporter (VMAT2), neurotransmitter transporter (AID 2283376).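 Further: actives lower the bound radioligand signal below the DMSO level.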 Summed up: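 Binding endpoint from rat forebrain tissue, cell-free; 1 h incubation; filtered radioligand counted; 25 uM duplicate primary then dose series; DMSO negative control.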

Test [3] has as its target Estrogen receptor (Homo sapiens) (UniProt P03372). Put plainly: OT_ERa_GFPERaERE_0480: Odyssey Thera (OT) 8-hour HeLa Transcription Induction Assay for Estrogen Receptor (AID 2283381; active means hit-call score of the fitted dose curve at least 0.9, where 1 is the maximum; inactive means score below 0.9). Summed up: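 Human cervical HeLa cells were treated for 8 hours, after which ERE-driven GFP induction was measured by fluorescence microscopy; increases over DMSO baseline defined activity.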

The target is the same in test [4]. Nature of the test: OT_ERa_GFPERaERE_0120: Odyssey Thera (OT) 2-hour HeLa Transcription Induction Assay for Estrogen Receptor (AID 2283382). In outline: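 Cells (human cervical HeLa) receive compound, incubate 2 hours, then are imaged for fluorescent reporter induction. Images are quantified by high content analysis, and activity is fitted as gain of signal against DMSO.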

Test [5] has as its target guinea pig Sigma Receptor, Non-selective Binding, SIGMAR1 (gene 100135589) (UniProt Q60492). Nature of the test: NVS_OR_gSIGMA_NonSelective: NovaScreen (NVS) Nuclear Receptor Binding Assay for guinea pig Sigma Receptor, Non-selective Binding (AID 2283367). In outline: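 Test chemicals were screened in duplicate at 25 uM, then in concentration series if active, against radioligand binding to guinea pig brain membranes; filtration and scintillation counting at 1 h measured remaining bound ligand.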

In test [6] the target is Estrogen receptor beta (Homo sapiens) (UniProt Q92731). Nature of the test: OT_ER_ERbERb_1440: Odyssey Thera (OT) 24-hour HEK293T Protein-Complementation Assay for Estrogen Receptor-beta/-beta Homodimer (AID 2283380).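 Further: fluorescence gain from ER beta LBD homodimer complementation read by laser scanning cytometry; scored as signal increase over DMSO baseline for both agonists and antagonists.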 In outline: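 HEK293T cells stably expressing human ER-beta LBD (aa 310-547) PCA homodimer pair, dosed 24 h; formaldehyde-fixed, Draq5-stained. Readout: increase in nuclear (agonist) or nuclear plus cytoplasmic (antagonist) fluorescence intensity versus DMSO, gain-of-signal fitting.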
Sequence of Estrogen receptor beta (Homo sapiens) (Q92731 whole entry, looked up, the tested form may be a part): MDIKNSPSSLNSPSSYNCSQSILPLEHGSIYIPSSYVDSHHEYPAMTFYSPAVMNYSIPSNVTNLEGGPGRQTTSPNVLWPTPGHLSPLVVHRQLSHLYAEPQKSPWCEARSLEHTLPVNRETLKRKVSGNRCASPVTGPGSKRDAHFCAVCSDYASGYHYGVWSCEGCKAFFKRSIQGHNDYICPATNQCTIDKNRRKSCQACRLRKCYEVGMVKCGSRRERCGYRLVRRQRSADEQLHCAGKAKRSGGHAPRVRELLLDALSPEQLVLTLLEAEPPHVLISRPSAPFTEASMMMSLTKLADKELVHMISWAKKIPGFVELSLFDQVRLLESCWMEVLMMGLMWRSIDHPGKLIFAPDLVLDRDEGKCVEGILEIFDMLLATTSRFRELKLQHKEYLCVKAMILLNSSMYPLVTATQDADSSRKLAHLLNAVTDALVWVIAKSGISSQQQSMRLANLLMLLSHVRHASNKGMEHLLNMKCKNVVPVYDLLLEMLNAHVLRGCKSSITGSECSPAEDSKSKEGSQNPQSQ

The next test concerns the target PGR (gene 5241) (UniProt P06401). Put plainly: NVS_NR_hPR: NovaScreen (NVS) Nuclear Receptor Binding Assay for human Progestron Receptor (PR) (AID 2283360).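 Further: active means loss of bound radioligand signal versus DMSO baseline.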 Summed up: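 T47D-derived receptor preparation, cell-free, with tritiated or iodinated radioligand displacement measured by scintillation 18 h post-dosing. Single 25 uM duplicate screen, then concentration series; signal loss relative to DMSO.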

Test [7] deals with human Thyroid Receptor Alpha (TRa), THRA (gene 7067) (UniProt P10827). Put plainly: NVS_NR_hTRa_Antagonist: NovaScreen (NVS) Nuclear Receptor Binding Assay for human Thyroid Receptor Alpha Antagonism (TRa) (AID 2283362).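 Further: activity is loss of signal relative to DMSO baseline.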 Summed up:
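In this biochemical format, receptor protein is dosed with chemical and read after 1 hour via AlphaLISA. Decreases from the DMSO baseline indicate antagonist activity; screening used 25 uM in duplicate before concentration-response confirmation.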

In test [8] the target is Nuclear receptor subfamily 1 group I member 2 (Homo sapiens) (UniProt O75469). Put plainly: NVS_NR_hPXR: NovaScreen (NVS) Nuclear Receptor Binding Assay for human Pregnane X Receptor (PXR) (AID 2283365).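 Further: a drop in FRET signal versus DMSO baseline means the compound binds.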 In outline: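 Read-out: TR-FRET, human PXR, 2 h post-dosing, cell-free. Loss of signal vs DMSO taken as binding activity; 25 uM primary, concentration series secondary.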
Sequence of Nuclear receptor subfamily 1 group I member 2 (Homo sapiens) (O75469 whole entry, looked up): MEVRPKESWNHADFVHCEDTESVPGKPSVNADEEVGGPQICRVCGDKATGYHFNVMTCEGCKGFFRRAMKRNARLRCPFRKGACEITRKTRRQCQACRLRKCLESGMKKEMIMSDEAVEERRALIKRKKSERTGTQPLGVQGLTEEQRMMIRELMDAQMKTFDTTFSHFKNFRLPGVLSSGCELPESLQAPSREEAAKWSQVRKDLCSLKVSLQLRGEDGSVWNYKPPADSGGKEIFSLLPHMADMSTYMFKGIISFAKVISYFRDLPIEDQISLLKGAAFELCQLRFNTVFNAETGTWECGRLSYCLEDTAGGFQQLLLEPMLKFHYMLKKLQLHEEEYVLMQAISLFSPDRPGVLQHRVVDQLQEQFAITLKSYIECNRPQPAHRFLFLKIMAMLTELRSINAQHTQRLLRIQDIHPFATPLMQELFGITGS

The target in test [9] is Peroxisome proliferator-activated receptor gamma (Homo sapiens) (UniProt P37231). Put plainly: NVS_NR_hPPARg: NovaScreen (NVS) Nuclear Receptor Binding Assay for human Peroxisome Proliferator-activated Receptor gamma (PPARg) (AID 2283370). Summed up: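 Extracted receptor protein, cell-free; compound incubated 2 h then fluorescence polarization read. Baseline: DMSO. Actives from 25 uM duplicate screen re-run across concentrations.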
Sequence of Peroxisome proliferator-activated receptor gamma (Homo sapiens) (P37231 whole entry, looked up): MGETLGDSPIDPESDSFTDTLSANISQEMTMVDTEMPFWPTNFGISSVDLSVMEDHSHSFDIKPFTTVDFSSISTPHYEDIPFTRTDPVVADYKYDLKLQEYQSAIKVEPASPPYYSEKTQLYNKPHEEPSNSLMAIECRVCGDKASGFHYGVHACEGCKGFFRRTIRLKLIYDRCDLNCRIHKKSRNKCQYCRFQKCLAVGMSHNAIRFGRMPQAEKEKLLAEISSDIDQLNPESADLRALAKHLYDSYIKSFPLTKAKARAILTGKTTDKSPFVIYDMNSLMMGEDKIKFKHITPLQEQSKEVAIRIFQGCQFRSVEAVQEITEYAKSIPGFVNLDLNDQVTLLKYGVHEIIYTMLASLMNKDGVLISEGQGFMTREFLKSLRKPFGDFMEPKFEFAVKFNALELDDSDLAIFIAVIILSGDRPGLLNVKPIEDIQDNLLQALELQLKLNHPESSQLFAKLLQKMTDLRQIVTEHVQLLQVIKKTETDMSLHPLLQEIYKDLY

Test [10] addresses mouse Estrogen Receptor alpha (Era), Esr1 (gene 13982) (UniProt P19785). Nature of the test: NVS_NR_mERa: NovaScreen (NVS) Nuclear Receptor Binding Assay for mouse Estrogen Receptor alpha (Era) (AID 2283378).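 Further: hit means loss of bound radioligand signal relative to DMSO.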 Summed up:
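Measurements come from scintillation counting after filtration, taken 18 hours after chemicals were added to a cell-free mouse Era preparation with radioligand. Screening was duplicate at 25 uM, with concurrent positive and negative controls and confirmatory concentration series for actives.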

Test [11] concerns the target Agonist Androgen Response Element (ARE), AR (gene 367) (UniProt P10275). Nature of the test: OT_AR_ARELUC_AG_1440: Odyssey Thera (OT) 24-hour CHO-K1 Luciferase Assay for Agonist Androgen Response Element (ARE) (AID 2283379). In outline: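 Luminescence increase above DMSO, read after a 24 h compound treatment of CHO-K1 cells expressing an androgen response element luciferase reporter, gives the single primary endpoint; concentration-response fitting used the positive direction.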

Test [12] has as its target rat Androgen Receptor (AR), Ar (gene 24208) (UniProt P15207). Nature of the test: NVS_NR_rAR: NovaScreen (NVS) Nuclear Receptor Binding Assay for rat Androgen Receptor (AR) (AID 2283366). In outline: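 Actives from a duplicate single-concentration (25 uM) primary run went on to concentration series. Displacement of radioligand was counted by filtration and scintillation, 18 h post-dose, using prostate extracts from testosterone-pretreated rats, with DMSO as baseline.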

Test [13] deals with human Adenosine Transporter (Adot), SLC29A1 (gene 2030) (UniProt Q99808). Nature of the test: NVS_TR_hAdoT: NovaScreen (NVS) Transporter Assay for human Adenosine Transporter (Adot) (AID 2283368). Summed up:
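Binding displacement on U937 extracted protein, read 1 h post-dose by filtration and scintillation counting. Primary duplicate test at 25 uM, then singleton concentration series with 50 uM top; DMSO baseline.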

Test [14] concerns the target human Norepinephrine Transporter (NET), SLC6A2 (gene 6530) (UniProt P23975). Nature of the test: NVS_TR_hNET: NovaScreen (NVS) Transporter Assay for human Norepinephrine Transporter (NET) (AID 2283377).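 Further: cell-free membrane protein extracted from CHO cells expressing human NET; displacement of radioligand from human NET seen as loss of scintillation signal.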 In outline: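 In this cell-free binding screen, chemicals at 25 uM (duplicate) compete with a radioligand for CHO-derived human NET over 1 hour, with filter-based radiodetection.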

In test [15] the target is human Serotonin Transporter (SERT), SLC6A4 (gene 6532) (UniProt P31645). Nature of the test: NVS_TR_hSERT: NovaScreen (NVS) Transporter Assay for human Serotonin Transporter (SERT) (AID 2283372). Summed up: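 Human platelet membrane preparation; displacement of radioligand from serotonin transporter measured after 1 h by filtration and scintillation counting. Single 25 uM duplicate screen, then concentration series for actives, with DMSO as negative baseline.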

For test [16], the target named is rat Serotonin Transporter (SERT), Slc6a4 (gene 25553) (UniProt P31652). Put plainly: NVS_TR_rSERT: NovaScreen (NVS) Transporter Assay for rat Serotonin Transporter (SERT) (AID 2283375). In outline: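 Using rat forebrain membrane SERT, test chemicals compete with a radioligand for 1 hour, and bound counts are taken by filter-based scintillation. Screening starts at 25 uM in duplicate, followed by concentration series for actives.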

The target of test [17] is human Peroxisome Proliferator-activated Receptor alpha (PPARa), PPARA (gene 5465) (UniProt Q07869). Nature of the test: NVS_NR_hPPARa: NovaScreen (NVS) Nuclear Receptor Binding Assay for human Peroxisome Proliferator-activated Receptor alpha (PPARa) (AID 2283359).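 Further: activity means loss of TR-FRET signal versus DMSO baseline.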 In outline: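 One-hour incubation, cell-free extracted protein, TR-FRET binding readout; signal loss vs DMSO scored. Screen: 25 uM duplicates, confirmatory dose series for actives.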

Sequence of PGR (gene 5241) (P06401 whole entry, looked up): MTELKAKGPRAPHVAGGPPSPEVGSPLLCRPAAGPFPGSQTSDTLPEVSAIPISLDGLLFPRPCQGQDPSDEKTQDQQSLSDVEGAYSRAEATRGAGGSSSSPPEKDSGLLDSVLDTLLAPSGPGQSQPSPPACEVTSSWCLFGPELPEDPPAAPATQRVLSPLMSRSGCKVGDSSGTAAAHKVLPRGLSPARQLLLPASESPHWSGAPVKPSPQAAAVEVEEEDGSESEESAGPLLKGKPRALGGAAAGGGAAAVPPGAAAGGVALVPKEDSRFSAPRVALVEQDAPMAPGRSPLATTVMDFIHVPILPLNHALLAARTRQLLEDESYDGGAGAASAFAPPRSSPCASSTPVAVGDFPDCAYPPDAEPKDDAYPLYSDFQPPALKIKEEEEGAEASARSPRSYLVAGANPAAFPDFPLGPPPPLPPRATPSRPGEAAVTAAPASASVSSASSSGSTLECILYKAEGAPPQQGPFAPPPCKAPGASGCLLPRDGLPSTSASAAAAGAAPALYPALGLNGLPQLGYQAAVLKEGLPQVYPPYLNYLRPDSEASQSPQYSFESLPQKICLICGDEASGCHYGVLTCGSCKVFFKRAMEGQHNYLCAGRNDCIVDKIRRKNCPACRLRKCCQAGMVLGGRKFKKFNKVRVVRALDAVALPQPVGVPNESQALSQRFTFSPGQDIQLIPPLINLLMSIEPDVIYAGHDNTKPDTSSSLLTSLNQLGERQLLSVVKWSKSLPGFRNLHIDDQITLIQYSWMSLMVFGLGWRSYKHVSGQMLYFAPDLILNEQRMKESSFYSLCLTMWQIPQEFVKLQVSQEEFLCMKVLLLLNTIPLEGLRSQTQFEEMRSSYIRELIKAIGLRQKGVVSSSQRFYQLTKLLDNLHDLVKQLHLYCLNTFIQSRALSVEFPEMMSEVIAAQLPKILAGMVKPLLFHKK
Sequence of guinea pig Sigma Receptor, Non-selective Binding, SIGMAR1 (gene 100135589) (Q60492 whole entry, looked up): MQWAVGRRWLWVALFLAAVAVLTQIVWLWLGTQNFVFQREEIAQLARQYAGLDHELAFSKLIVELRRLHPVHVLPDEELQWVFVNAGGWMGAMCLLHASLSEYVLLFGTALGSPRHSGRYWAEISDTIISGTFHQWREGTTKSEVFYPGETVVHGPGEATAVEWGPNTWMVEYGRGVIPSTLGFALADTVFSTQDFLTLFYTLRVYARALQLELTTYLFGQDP
Sequence of Agonist Androgen Response Element (ARE), AR (gene 367) (P10275 whole entry, looked up): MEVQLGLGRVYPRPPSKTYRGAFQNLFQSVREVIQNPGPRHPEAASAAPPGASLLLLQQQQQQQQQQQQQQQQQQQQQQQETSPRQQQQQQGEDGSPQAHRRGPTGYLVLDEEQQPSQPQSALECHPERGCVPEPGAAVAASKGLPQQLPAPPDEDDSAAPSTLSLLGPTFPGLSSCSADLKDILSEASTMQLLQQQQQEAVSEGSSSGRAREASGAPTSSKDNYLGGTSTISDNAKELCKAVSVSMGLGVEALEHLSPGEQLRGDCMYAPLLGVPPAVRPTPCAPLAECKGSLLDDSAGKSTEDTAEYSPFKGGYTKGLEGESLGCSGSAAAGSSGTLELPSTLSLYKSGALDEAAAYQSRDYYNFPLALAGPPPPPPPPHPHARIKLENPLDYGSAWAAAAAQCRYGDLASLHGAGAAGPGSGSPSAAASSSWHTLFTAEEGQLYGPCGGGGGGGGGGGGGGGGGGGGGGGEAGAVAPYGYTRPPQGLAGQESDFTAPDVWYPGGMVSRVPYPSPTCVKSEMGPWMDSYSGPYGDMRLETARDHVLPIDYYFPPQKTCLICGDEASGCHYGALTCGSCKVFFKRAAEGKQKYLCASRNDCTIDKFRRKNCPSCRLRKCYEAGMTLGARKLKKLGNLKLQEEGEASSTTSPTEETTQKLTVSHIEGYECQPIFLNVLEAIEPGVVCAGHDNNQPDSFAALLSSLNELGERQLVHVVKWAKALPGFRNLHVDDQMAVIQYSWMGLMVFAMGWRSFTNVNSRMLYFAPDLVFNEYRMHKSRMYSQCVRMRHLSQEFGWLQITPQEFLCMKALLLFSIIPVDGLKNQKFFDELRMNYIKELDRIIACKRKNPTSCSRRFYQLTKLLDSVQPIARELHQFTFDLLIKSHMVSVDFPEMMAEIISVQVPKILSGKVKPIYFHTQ
Sequence of mouse Estrogen Receptor alpha (Era), Esr1 (gene 13982) (P19785 whole entry, looked up): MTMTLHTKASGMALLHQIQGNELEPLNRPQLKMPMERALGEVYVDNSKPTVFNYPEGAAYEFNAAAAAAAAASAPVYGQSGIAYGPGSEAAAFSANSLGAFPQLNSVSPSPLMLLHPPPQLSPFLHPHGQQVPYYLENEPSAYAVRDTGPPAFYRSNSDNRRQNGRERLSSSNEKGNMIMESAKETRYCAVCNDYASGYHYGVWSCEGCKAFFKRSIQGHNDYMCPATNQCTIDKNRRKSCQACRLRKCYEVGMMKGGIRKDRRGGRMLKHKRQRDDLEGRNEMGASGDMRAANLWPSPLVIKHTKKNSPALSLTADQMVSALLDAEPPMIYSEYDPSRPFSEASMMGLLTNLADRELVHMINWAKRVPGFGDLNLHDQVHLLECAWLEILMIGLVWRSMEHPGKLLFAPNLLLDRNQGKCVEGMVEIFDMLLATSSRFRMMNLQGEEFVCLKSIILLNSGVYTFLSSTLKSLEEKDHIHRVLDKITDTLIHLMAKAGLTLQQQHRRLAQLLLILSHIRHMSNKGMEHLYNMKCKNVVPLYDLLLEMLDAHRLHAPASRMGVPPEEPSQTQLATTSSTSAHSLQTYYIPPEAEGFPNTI
Sequence of Estrogen receptor (Homo sapiens) (P03372 whole entry, looked up): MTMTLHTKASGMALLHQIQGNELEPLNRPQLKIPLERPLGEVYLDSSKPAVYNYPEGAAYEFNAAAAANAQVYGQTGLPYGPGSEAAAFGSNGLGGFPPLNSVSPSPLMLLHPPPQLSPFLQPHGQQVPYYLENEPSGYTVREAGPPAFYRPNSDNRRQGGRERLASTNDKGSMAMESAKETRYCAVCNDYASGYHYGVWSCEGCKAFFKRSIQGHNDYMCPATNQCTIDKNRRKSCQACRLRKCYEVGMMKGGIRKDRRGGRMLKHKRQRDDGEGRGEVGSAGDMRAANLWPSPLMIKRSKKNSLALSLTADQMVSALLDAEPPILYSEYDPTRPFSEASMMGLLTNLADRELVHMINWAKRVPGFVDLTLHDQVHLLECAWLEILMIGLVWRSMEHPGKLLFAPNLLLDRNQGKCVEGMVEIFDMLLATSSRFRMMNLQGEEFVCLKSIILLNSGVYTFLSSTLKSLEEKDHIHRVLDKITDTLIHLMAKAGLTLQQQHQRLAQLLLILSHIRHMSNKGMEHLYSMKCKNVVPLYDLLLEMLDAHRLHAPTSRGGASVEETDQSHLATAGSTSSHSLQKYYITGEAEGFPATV

In the case of `CCOC(=O)C(Cl)Cc1cc(-n2nc(C)n(C(F)F)c2=O)c(F)cc1Cl` (stereo unspecified), the outcome in test [1], in test [2], in test [3] and in test [4] was inactive.

Broadly, the AC50 is the concentration giving half of the maximal activity seen. On to `OC(c1ccc(Cl)cc1)(c1cncnc1)c1ccccc1Cl` (stereo unspecified), for which the values for the AC50 in [1] and in test [3] were 12.5 µM (active) and 12.1 µM (active), respectively. For the same compound, the compound was called inactive in test [5], in test [6] and in test [4].

On to `CCCCOC(=O)c1ccccc1C(=O)OCCCC`, for which the AC50 is 28.8 µM (active) and 38.1 µM (active) and 34.2 µM (active) in test [1]; 0.111 µM (active) in [7]; 25 µM (active) in test [10]; 33.4 µM (active) and 37.5 µM (active) and 31.9 µM (active) in test [6]; 34.7 µM (active) and 31.9 µM (active) and 23.8 µM (active) in test [3]; 30.6 µM (active) and 20.8 µM (active) and 24.9 µM (active) in [4]. Besides, the compound was called inactive (with PGR (gene 5241); in [8]; in test [9]; in test [10]).

As to `COC(=O)c1ccccc1C(=O)OC`, the outcome (in test [1]; with PGR (gene 5241); in [9]; in [10]; in test [6]; in [3]) was inactive. In addition, the outcome in [4] was inactive.

As to `CN(C)C(=S)SSC(=S)N(C)C`, the result in [1], in test [11] and in test [6] was inactive. Besides, the AC50 in [3] was 83.4 µM (active); in test [4], 90.7 µM (active).

For `CCc1nn(C)c(C(=O)NCc2ccc(C(C)(C)C)cc2)c1Cl`, the call in [1], in test [6], in [3] and in test [4] was inactive. In addition, the AC50 in test [5] is 16.2 µM (active).

As to `N#CC(CCc1ccc(Cl)cc1)(Cn1cncn1)c1ccccc1` (stereo unspecified), the compound was called inactive in test [1], in [12], in test [13], in [11], in test [6] and in test [3]. In [4], the outcome was inactive.

As for `CS/C(C)=N/OC(=O)N(C)SN(C)C(=O)O/N=C(\C)SC`, the compound was called inactive in [1], in test [11], in test [6] and in [4]. In [3], the AC50 is 93.3 µM (active).

As to `CC1COC(Cn2cncn2)(c2ccc(Oc3ccc(Cl)cc3)cc2Cl)O1` (stereo unspecified), the outcome (in test [1]; with PGR (gene 5241); in [2]; in test [6]; in test [3]; in test [4]) was inactive. The values for the AC50 in test [5] and in test [14] were 1.27 µM (active) and 12 µM (active), respectively.

As for `COc1nc(NC(C)C)nc(NC(C)C)n1`, the compound was classed as inactive in [1], in test [15], in test [16], in test [6], in test [3] and in test [4].

As to `C=CC1(C)OC(=O)N(c2cc(Cl)cc(Cl)c2)C1=O` (stereo unspecified), the compound was called inactive in test [1], in test [9], in test [10], in [6], in test [3] and in test [4]. Moreover, the AC50 is 37.4 µM (active) in [17], 10.1 µM (active) in [10] and 50 µM (active) in test [4].

Turning to `CCOP(=S)(OCC)SCn1c(=O)oc2cc(Cl)ccc21`, the call (in test [1]; in the test with PGR (gene 5241); in test [6]; in test [3]; in [4]) was inactive.
